Results as given in PubChem BioAssay (NCI).
About 83,000 compounds went through this panel and 20% of them were active in at least one assay; those are over-represented in the sample as a whole.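 Treatment: one concentration, 48 hours, 96-well format. Scoring: percent growth, with anything below 10 considered active.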 Unmarked numbers belong to inactive results. The source made the active and inactive calls.

Legend:
Experiment in all cases: NCI-60 one-dose screen, 48 h (100 = growth as untreated, 0 = no growth, -100 = all killed)
Conditions in all cases: 10 µM unless noted
[1] = system: SR leukemia
[2] = system: RPMI-8226 leukemia
[3] = system: OVCAR-8 ovarian
[4] = system: OVCAR-5 ovarian
[5] = system: OVCAR-4 ovarian
[6] = system: SK-OV-3 ovarian
[7] = system: IGROV1 ovarian
[8] = system: OVCAR-3 ovarian
[9] = system: HS 578T breast
[10] = system: NCI/ADR-RES ovarian

Row | SMILES | growth [1] | growth [2] | growth [3] | growth [4] | growth [5] | growth [6] | growth [7] | growth [8] | growth [9] | growth [10]
1 | Cc1ccc(/C=C2\COc3ccc(O)cc3C2=O)cc1 | 12.7% | -1.31% (active) | 91.7% | 102% | 93.3% | 126% | 95.1% | 101% | 97.5% | 101%
2 | S=c1sc2c(Cl)nc(-c3cccnc3)nc2n1-c1ccccc1 | -27.2% (active) | -3.47% (active) | 18% | 125% | 70.6% | 87.9% | -60.2% (active) | 52.2% | 55.9% | 60.2%
3 | Fc1cccc(Oc2ccc(Nc3ncnc4ccc(OCCCN5CCOCC5)cc34)cc2Cl)c1 | 20.9% | 38.5% | 62% | 78.1% | 53.5% | 7.14% (active) | 12.1% | 45.4% | 74.5% | 55.1%
4 | Cn1ccnc1C(=O)/C=C/c1ccc(CC(=O)Nc2cc(C(F)(F)F)cc(C(F)(F)F)c2)cc1 | 39.4% | 55% | 41% | 83.8% | 78.8% | 109% | 71.4% | 62.6% | 66.6% | 65.3%
5 | O=C(N(c1ccccc1)c1ccccc1)n1cc(I)c2nc(Cl)nc(Cl)c21 | 18.9% | 0.0387% (active) | 22.6% | 63.7% | 68.4% | 60.9% | 61.8% | 25.8% | 39.1% | 42.4%
6 | CCCCNC(=O)Oc1ccc(/C(=C(/C)Cc2ccc(OC)cc2)c2ccc(OCCN3CCCC3)cc2)cc1 | -54.1% (active) | 1.62% (active) | 69.6% | 86% | 68.9% | 89.1% | 85.5% | 56.1% | 50.4% | 81.5%
7 | O=C(Nn1c2c(sc1=NC1CC1)C(=O)c1ccccc1C2=O)c1cc2ccc1CCc1ccc(cc1)CC2 | 29.4% | 19.5% | 3.79% (active) | 111% | 40.5% | 59.1% | 34.6% | 1.11% (active) | 46.2% | 17.8%
8 | O=C(c1nn(-c2ccccc2)c2c1CC(NCc1ccc(F)cc1)CC2)N1CCCCC1 (stereo not given) | 94.6% | 110% | 97% | 103% | 99.2% | 103% | 97.7% | 104% | 107% | 93.9%
9 | c1ccc(-c2oc(-c3ccccc3)c(CN3CCCCC3)c2CN2CCCCC2)cc1 | -2.07% (active) | -6.38% (active) | 33% | 50.3% | 11.9% | 52.3% | 44.7% | 23.4% | 34.3% | 39.8%
10 | Cc1c2cnccc2c(C)c2c1c1cc(C#N)ccc1n2C | 0.777% (active) | -22.9% (active) | 6.24% (active) | -15% (active) | -39.4% (active) | -3.17% (active) | -11.4% (active) | -7.57% (active) | -18% (active) | -9.81% (active)
11 | COc1ccc(-c2ccc(=O)oc2-c2cc(OC)c(OC)c(OC)c2)cc1O | 0.907% (active) | 9.69% (active) | 14.2% | 22.8% | 39.8% | 25.9% | 3.86% (active) | -72.7% (active) | -2.33% (active) | 12.9%
12 | CC1=NC2=Nn3c(c4cnn(-c5ccccc5)c4n/c3=N\N)NN2C(c2ccccc2)=C1 | 99.6% | 98.3% | 101% | 90% | 94.7% | 98% | 61.8% | 90.2% | 80.5% | 97.5%
13 | COc1ccc(CN2c3ccccc3Sc3ccccc32)cc1F | 16.9% | 21.2% | 23.7% | 43.1% | 49.2% | 16.8% | 35.5% | -5.46% (active) | 16.9% | 2.82% (active)
14 | COc1cc(/C=C2/C=C(c3ccccc3)N(CCc3ccc(S(N)(=O)=O)cc3)C2=O)cc(OC)c1OC | 82.4% | 66.8% | 91.6% | 118% | 101% | 103% | 101% | 110% | 98.2% | 99.6%
15 | CCCOC(=O)Nc1nc2ccc(SCC(C)C)cc2s1 | 14.3% | 28.4% | 60.5% | 60.1% | 61.2% | 48.5% | 55.4% | 15.6% | 65.3% | 16.1%
16 | CCOC(=O)c1cc2c(n1Cc1cc(OC)c(OC)c(OC)c1)-c1nc(N)sc1CCC2 | 5.15% (active) | 75.9% | 55.4% | 98.3% | 65% | 29.3% | 50.8% | 21.1% | 55.7% | 20.8%
17 | COC(=O)c1nc(-c2ccc(C)cc2)oc1S(=O)(=O)c1cccc(OC)c1 | 0.69% (active) | 94.2% | 93% | 92.1% | 107% | 105% | 81.5% | 77.8% | 110% | 103%
18 | NC(=O)CSc1oc(-c2ccccc2)nc1S(=O)(=O)c1ccc(Br)cc1 | 79.3% | 81.1% | 49.4% | 109% | 45.4% | 88.3% | 93% | 62.5% | 56.1% | 86.4%
19 | CCCNc1nc2ccccc2c2c1S(=O)(=O)c1ccc(Cl)cc1C2=O | 8.34% (active) | -10.2% (active) | 3.78% (active) | 8% (active) | 13.1% | 32.2% | 24.6% | -17% (active) | 7.32% (active) | 8.31% (active)
20 | Fc1cnccc1C1CC(c2ccc(N3CCNCC3)cc2)=NN1 (stereo not given) | 90.4% | 92.5% | 95.1% | 111% | 108% | 85% | 68% | 98.8% | 89.2% | 106%
21 | COc1ccc(/C=C(\C#N)n2nnc3ccc(Cl)cc32)cc1 | 29.9% | 67.8% | 48.8% | 92% | 71.6% | 108% | 59.5% | -18.4% (active) | 74.4% | 39.3%
22 | O=C(CSc1nc2sc3c(c2c(=O)n1-c1ccccc1)CCCCC3)N/N=C/c1cccc([N+](=O)[O-])c1 | 38.3% | 73.4% | 16.3% | 78% | -6.2% (active) | 80.4% | 71.1% | 10.9% | -1.34% (active) | 44%
23 | N=C(N)c1ccc(-c2ccc(-c3ccc(Cl)cc3Cl)s2)cc1 | 4.31% (active) | -24.4% (active) | -21.3% (active) | 38.6% | -16.2% (active) | 88% | -37.5% (active) | -16.4% (active) | 71.6% | 77.5%
24 | C/C(Cc1ccc(Cl)cc1)=C(\c1ccc(O)cc1)c1ccc(Cl)cc1 | 80.5% | 72.5% | 104% | 92.5% | 89.3% | 112% | 96.8% | 103% | 99.6% | 100%
25 | C#CCOc1cccc(Nc2ncnc3ccc(NC(=O)C=C)cc23)c1 | 21.1% | 35.7% | 32.4% | 52.6% | 59.3% | -3.78% (active) | -6.06% (active) | 19.2% | 42.4% | 36.1%
26 | COc1ccc(F)cc1/C=C/C(=O)/C=C(/C=C/c1cc(F)ccc1OC)OB(F)F | -0.793% (active) | -13.5% (active) | 7.46% (active) | 48.9% | 28.8% | 97% | 25% | 1.71% (active) | 19.9% | 19.8%
27 | N=C(N)c1ccc(-c2ccc(-c3ccc(Cl)c(Cl)c3)s2)nc1 | 3.84% (active) | -8.11% (active) | -19.9% (active) | 20.1% | 16.3% | 86.6% | -40.6% (active) | -77.8% (active) | 67.6% | 82.9%
